Drawing on ChEMBL document CHEMBL4513216, “Probing the Open Global Health Chemical Diversity Library for Multistage-Active Starting Points for Next-Generation Antimalarials” (ACS Infect Dis, 2020), this text covers INHIBITION for 106 compounds.

The campaign covered roughly 69,000 compounds. About 8,600 (12%) showed an effect of 50% or more. The sample as a whole holds a higher share of strong results than the screen did.

This assay concerns Plasmodium berghei. The assay is described as follows: Screen against P. berghei liver stage (PbLuc), transformed with Luciferase, at 10uM. The format is functional, HepG2. To be noted: tested at 10 uM.
`COCCN1C[C@@H]2[C@@H](OC)CCN(S(=O)(=O)c3cccnc3)[C@@H]2C1`: the INHIBITION is given as 31.1%.
For `O=C(NCc1nnc2n1CCC2)N(Cc1ccc(F)cc1)C1CC1`, the INHIBITION is given as 50.4%.
Consider `Cc1cc(C)n(C2CN(CCC(=O)NC3CCCCC3)C2)n1`, for which the INHIBITION was 25.6%.
Then `CN(C)C(=O)NCc1nnc2n1CCN(Cc1cccs1)C2`, with 27.7%; and `Cn1cc(C2CCCN2Cc2csc(C(C)(C)C)n2)cn1` (stereo unspecified), with 55.9%; and `Cc1cccc(CN2C(=O)CCC23CCN(C(=O)c2ccco2)CC3)n1`, with -24.5%.
With `CCN1CC(CN(C)Cc2nc(-c3cccc(Cl)c3)oc2C)CC1=O` (stereo unspecified), the INHIBITION was 29.8%.
On to `O=C(NCCN1CCc2ccccc21)c1cc(-c2ccc(O)cc2)n[nH]1`, for which the INHIBITION is reported as 68.9%.
The result for `CCc1nc(CN2CCCC(NCc3nc(C)c(C)o3)C2)no1` (stereo unspecified) reads -2.19%.
As for `CC(CNC(=O)c1cnccn1)Oc1cccc(Br)c1` (stereo unspecified), the INHIBITION is 10%.
Consider `CN1CCNC(Cc2ccc(-c3ccncc3)cc2)C1=O` (stereo unspecified), for which the INHIBITION is 22%.
With `CCNC(=O)O[C@H]1COCCN(c2nc3ccccc3s2)C1`, the INHIBITION is on record as -3.58%.
Turning to `CCC(=O)N1CCN(c2ncnc3c(C)nn(C)c23)CC1`, the INHIBITION was 50.7%.
Take `COc1cccc(CCC2CCCCN2)c1` (stereo unspecified): the INHIBITION is on record as 36%.
On to `CN1Cc2c(C(=O)Nc3cccnc3)ncn2-c2ccccc2S1(=O)=O`, for which the INHIBITION is listed as 45.1%.
Then `CC(C)OCc1noc(C2CC=CC2)n1`, with -20%; and `COC(=O)Cn1c(=O)[nH]c2cn(-c3cccc(Cl)c3)c(=O)n21`, with 33.7%; and `Cc1ccc(C(=O)N2CCC3(CCC(=O)N(CC(N)=O)C3)CC2)cc1`, with 36.8%.
As to `CSc1ccc(CNC2CCCc3c2cnn3C)cc1` (stereo unspecified), the INHIBITION is recorded as -46.8%.
As to `CC(C)c1csc(C2CCCN(C(=O)c3ccc(=O)n(C)c3)C2)n1` (stereo unspecified), the INHIBITION is listed as 52.6%.
With `Cc1cnccc1-c1cnn(CCNC(=O)c2cccnc2)c1C1CC1`, the INHIBITION was 16.5%.
As for `CS(=O)(=O)NC1(CCc2ccc(NC(=O)C3CC3)nc2)CCCCC1`, the INHIBITION is on record as 40.6%.
Turning to `Cc1cc(S(=O)(=O)N2CCC(N3CCC(O)C3)CC2)c(Cl)cc1Cl` (stereo unspecified), the INHIBITION is recorded as 71.1%.
In the case of `Cn1cccc1C(=O)NCc1cnc2n1CCN(CC1CCOCC1)C2`, the INHIBITION is 20.4%.
In the case of `COCc1nc(N2CCC(CCO)CC2)c2cnn(C)c2n1`, the INHIBITION is 14.3%.
Take `CCn1ncc(CNc2[nH]cnc3nncc2-3)c1C`: the INHIBITION was 25.3%.
With `Cn1cc(NC(=O)Nc2cccc3cccnc23)ccc1=O`, the INHIBITION came to 37.9%.
As for `COCc1cnc2n1CCN(C(=O)c1ccc3ccccc3n1)C2C` (stereo unspecified), the INHIBITION turned out to be 61.1%.
For `COCCNc1cc(-c2ccccc2C(=O)O)c2cc[nH]c2n1`, the INHIBITION is reported as 30.3%.
Turning to `O=C(Cc1c(F)cccc1Cl)Nc1cccc(N2CCCC2)c1`, the INHIBITION was 43.4%.
With `CSc1nsc(SCC(=O)c2cc3c(cc2Cl)NC(=O)C3)n1`, the INHIBITION is listed as 18.4%.
For the compound `COc1cc(N2C[C@H]3CC[C@@H](C2)N(CC2CCC2)C3=O)ncn1`, the INHIBITION is on record as 2.15%.
With `Cc1cc(C)n2c(CNCCNc3ccccc3)cnc2n1`, the INHIBITION is -35.2%.
Consider `O=C([C@H]1C[C@H]2OCC[C@H]2N(CCc2ccccc2)C1)N1CCCO1`, for which the INHIBITION is listed as 43.9%.
In the case of `Fc1cccc2ncnc(NCC3(N4CCOCC4)CCSC3)c12` (stereo unspecified), the INHIBITION is given as 91.1%.
Turning to `CCn1cc(NC(=O)NCC(C)(C)N2CCc3ccccc3C2)cn1`, the INHIBITION is on record as -31.8%.
As for `CSc1ccc(CN(CCO)C(=O)CCc2cccc(F)c2)cc1`, the INHIBITION is -1.04%.
The result for `Cc1cccn2c(CNC(C)CCn3cccn3)cnc12` (stereo unspecified) reads 32.3%; that for `CN(C(=O)OC(C)(C)C)C1CCN(C(=O)c2ccc(Cl)o2)C1` (stereo unspecified), -12.3%; that for `CS(=O)(=O)N1CCC(NC(=O)COc2ccc(Cl)c(Cl)c2)CC1`, 27.4%.
For `CC1CN(CC(=O)NCc2ccccn2)CCN1Cc1nccn1C` (stereo unspecified), the INHIBITION is recorded as -20.19%.
`CN(CCc1ccccn1)C(=O)CCC1CCCN(S(C)(=O)=O)C1` (stereo unspecified): the INHIBITION is on record as 15.3%.
Consider `COc1ccc(CN2CCOC3(CCCN(C(C)=O)C3)C2)cc1` (stereo unspecified), for which the INHIBITION stood at 7.31%.
`CC(C)c1nnc(CN2CCN(C(C)c3nc(C4CC4)no3)CC2)o1` (stereo unspecified): the INHIBITION amounted to 33.3%.
For the compound `NC(=O)Cn1cc(NC(=O)N2CCCCCC2)cn1`, the INHIBITION is 2.5%.
On to `CC(NC(=O)c1cc2n(n1)CCCN(C(C)C)C2)c1cn2ccsc2n1` (stereo unspecified), for which the INHIBITION is recorded as -59.5%.
For `Cc1cc2nc(C(C)C)cc(N3CCC(N(C)C)C3)n2n1` (stereo unspecified), the INHIBITION stood at 17.7%.
Take `CC(C)NC(=O)N1CCc2onc(C(=O)NCCN(C)C)c2C1`: the INHIBITION was 95.7%.
In the case of `CCOC(=O)N1CCC2(CC1)N=C(CCC(C)C)NC2=O`, the INHIBITION is reported as -65%.
Regarding `COCC1CN(Cc2ccoc2)Cc2nnn(C)c21` (stereo unspecified), the INHIBITION was determined as -6.21%.
For `Cc1ccc(-c2cc(N)c(=O)n(CC(=O)NC3CCCC3)n2)s1`, the INHIBITION was determined as 6.32%.
Then `COc1nccc(C(F)(F)F)c1C(=O)O`, with 4.12%.
On to `NC(=O)C1CCCN(c2ccc(CNC(=O)c3cc[nH]n3)cc2)C1` (stereo unspecified), for which the INHIBITION is given as -25.8%.
Then `CCOCc1nc2c(c(NC(CC)c3cccnc3)n1)CCNCC2` (stereo unspecified), with 53.5%.
Then `CN(C)C(=O)CN1CCOCC2(C1)CN(c1ncccn1)CCO2` (stereo unspecified), with 11.6%; and `CC(C)CN1CCCn2nc(CNC(=O)CN3CCOC3=O)cc2C1`, with 7.92%.
With `Cn1cc(CN2CCn3c(CNC(=O)c4cccn4C)cnc3C2)cn1`, the INHIBITION was determined as 2.01%.
Then `CC(C)(C)CC(=O)NS(=O)(=O)c1ccc(C#N)cc1C(F)(F)F`, with 19.2%; and `CCn1ccnc1CN1CCN(C(C)C(=O)NCc2ccco2)CC1` (stereo unspecified), with 18.6%; and `CN(Cc1nc(C(F)(F)F)cs1)C(=O)CCc1cccnc1`, with -7.53%.
For the compound `CN(C)CCN(Cc1ccc(C#N)cc1)C(=O)c1ccn(C)c(=O)c1`, the INHIBITION came to 8.38%.
As to `COc1ccc(-c2nc(CN3CCCS3(=O)=O)co2)cc1`, the INHIBITION was found to be -91.4%.
In the case of `COc1ccc(CC(=O)N2CCC(Nc3ccc(C)nn3)CC2)cc1`, the INHIBITION is -16%.
With `O=C(NCC1(O)CCOCC1)c1ccc(F)cc1`, the INHIBITION was 54.8%.
In the case of `COC[C@@]12CCO[C@@H]1CCN(Cc1ccccc1F)C2`, the INHIBITION is 23.5%.
The result for `COCC(=O)N1CC(=O)c2sc(Nc3ccc(F)cc3F)nc2C1` reads 53%.
Turning to `CCN(CC)C(=O)Cn1ccc2cc(NC(=O)COC)ccc21`, the INHIBITION is -7.267%.
Consider `FC(F)(F)COc1ccc(CSCc2ccon2)cn1`, for which the INHIBITION is recorded as 24%.
The result for `CC(=O)CN1CC2(CCNCC2)COc2ccccc2S1(=O)=O` reads 26.3%.
On to `O=C(N1CCCCC1)N1CCN(CC(O)c2ccccc2)CC1` (stereo unspecified), for which the INHIBITION is reported as 56.4%.
For `Cc1cnn(CC(C)NCc2ccc(OCC(N)=O)cc2)c1` (stereo unspecified), the INHIBITION came out at 58.5%.
Take `Cn1cc(-c2cnc(N3CCOCC3)nc2)cc1C(=O)N1CCCC1`: the INHIBITION was determined as -50.9%.
`O=C(COCc1ccco1)Nc1cc(C(F)(F)F)c[nH]c1=O`: the INHIBITION was 19.6%.
For `CC(=O)N(C)Cc1ccccc1NCc1c(C)noc1C`, the INHIBITION is on record as -16.1%.
Consider `CS(=O)(=O)c1ccc(-c2cnc(C3CCCN3)cn2)cc1` (stereo unspecified), for which the INHIBITION is given as 45.95%.
With `CCOC(=O)NCCC(=O)NCc1ccc(Oc2cccc(F)c2)nc1`, the INHIBITION is recorded as 35.5%.
For the compound `Cc1cc(NCc2cc3n(n2)CCCN(S(C)(=O)=O)C3)ncn1`, the INHIBITION was -9.86%.
As to `O=C(c1ccc(C2CCCO2)s1)N1CCN(c2ccccc2F)CC1` (stereo unspecified), the INHIBITION was determined as 80.1%.
Then `CCOc1ccc(S(=O)(=O)N(CCOC)Cc2ccoc2)cc1F`, with -17.7%.
Regarding `O=C(NCC1CCCO1)c1cc(-c2ccncc2)c2cnccc2n1` (stereo unspecified), the INHIBITION came to -3.02%.
As for `COc1cccc(CN(Cc2ccco2)Cc2[nH]cnc2C)c1`, the INHIBITION was 87.7%.
As to `CS(=O)(=O)N1CC2(CCCN(CC3CC3)C2)Cc2ccccc21` (stereo unspecified), the INHIBITION was 54.9%.
Turning to `COC(=O)c1cccc(C(=O)N(C)Cc2cccc(O)c2)c1`, the INHIBITION came out at 7.44%.
As for `NC(=O)C1CCN(C(=O)c2cccn2Cc2cccs2)CC1`, the INHIBITION worked out at -12.1%.
As to `Cc1nc(CN(C)C2CCN(CCc3ccccn3)C2)no1` (stereo unspecified), the INHIBITION is -41.6%.
As to `CS(=O)(=O)N1CCOC2(CCCN(c3cnccn3)C2)C1` (stereo unspecified), the INHIBITION is -14%.
For `Cc1cnc(N2CCC3(CCCN3C(=O)c3ccco3)CC2)nc1`, the INHIBITION is 60.5%.
Take `CCCc1nc(C(C)(C)NC(=O)C2CC(=O)N(C3CCCC3)C2)no1` (stereo unspecified): the INHIBITION is recorded as -15.5%.
`c1cc(CN2CCCN(c3ccc4cc[nH]c4n3)CC2)ccn1`: the INHIBITION is on record as 54.4%.
Then `CN1C[C@@H]2C[C@H](C(=O)Nc3cccnc3)[C@H](C1)O2`, with 41.6%; and `COCCNC(=O)C[C@@H]1COC[C@H]2CN(CC3CCOCC3)C[C@@H]12`, with 36.7%.
Then `CC(=O)NC1CCN(c2nc(N(C)C)nc3c2CCCC3)CC1`, with 46.6%; and `Cc1[nH]ccc1C(=O)N1CCOCC12CCCC2`, with 19.3%; and `Cn1cnnc1C1CCCN(C(=O)c2cc(-c3ccccc3)on2)C1` (stereo unspecified), with 60%.
The result for `CC(C)[C@H]1CN(Cc2c[nH]cn2)C[C@@H]1NC(=O)CC1CCC1` reads 57.3%; that for `N#Cc1ccc(C(=O)O)nc1C=Cc1cccc(F)c1`, -23.2%; that for `Cc1cnn(C2CN(Cc3noc(-c4ccccc4)n3)C2)c1`, 8.77%.
As to `CN(C)Cc1cc(=O)n2c(n1)CN(S(=O)(=O)C1CC1)CCC2`, the INHIBITION came to 21.6%.
The result for `CCN1CCN(CC(=O)N2CCOC(Cc3ccc(OC)cc3)C2)CC1` (stereo unspecified) reads -42.1%.
In the case of `COCC(=O)N1CCCn2c(CN3CCCC3=O)nnc2C1`, the INHIBITION was -15.6%.
For `CCc1nccn1C1CCCN(C(=O)c2ccoc2C)C1` (stereo unspecified), the INHIBITION is recorded as 21.6%.
Turning to `Cn1cc(CC2CCN(C(=O)NCc3cccc(C(N)=O)c3)C2)cn1` (stereo unspecified), the INHIBITION turned out to be -51.705%.
Then `Cc1nn(C)cc1S(=O)(=O)NCC(c1ccccc1Cl)N1CCCC1` (stereo unspecified), with 13.5%; and `c1cnc(Nc2cc(CCC3CCCNC3)ccn2)cn1` (stereo unspecified), with -26.2%.
As for `CCOC(=O)c1ccc(S(=O)(=O)NCc2cccnc2N(C)C)cc1`, the INHIBITION is listed as 83.2%.
As for `CC(C)CNC(=O)N1CC[C@@H]2CN(Cc3cccnc3)S(=O)(=O)[C@@H]2CC1`, the INHIBITION was determined as 32.1%.
